sEH activator = activators of human soluble epoxide hydrolase; P34913; purified human sEH enzymatic activity, activator screen; activation, % at 2 µM; 91,000 compounds, 0.04% hits; AID 717; in the data active = activation above about 37%
CYP2C9 activ = increases human cytochrome P450 2C9 activity. recombinant CYP2C9, luciferin-H conversion, luminescence; stronger effect = higher value; factor 1 = untreated enzyme, 0 = blocked. P11712. 96,000 compounds, 1.4% hits. AID 1024. activation factor at 5 µM;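 active = activation factor of 2 or more for CYP2C9 at a 5 µM dose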;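 also: 0 = sulfaphenazole-blocked wells and 1 = vehicle-only wells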
Target sequence (P11712 whole entry, looked up): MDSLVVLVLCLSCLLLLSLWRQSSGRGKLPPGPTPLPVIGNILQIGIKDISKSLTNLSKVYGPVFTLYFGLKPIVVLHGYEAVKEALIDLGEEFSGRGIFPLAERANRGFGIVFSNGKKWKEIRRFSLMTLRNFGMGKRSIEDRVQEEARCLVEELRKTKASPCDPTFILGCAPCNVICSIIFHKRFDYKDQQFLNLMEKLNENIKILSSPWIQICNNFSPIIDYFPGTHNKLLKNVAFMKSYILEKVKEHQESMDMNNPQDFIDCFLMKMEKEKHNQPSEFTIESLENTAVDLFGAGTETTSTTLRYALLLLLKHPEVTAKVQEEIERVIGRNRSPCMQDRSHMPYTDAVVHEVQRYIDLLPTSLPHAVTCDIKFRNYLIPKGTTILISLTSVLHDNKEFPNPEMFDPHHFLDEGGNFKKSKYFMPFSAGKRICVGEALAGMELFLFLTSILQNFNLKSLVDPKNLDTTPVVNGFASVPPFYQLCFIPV
sEH inhibitor = soluble epoxide hydrolase (human) inhibition; P34913; recombinant human sEH enzymatic activity assay; inhibition, % at 2 µM; 91,000 compounds, 0.34% hits; in the data active = inhibition above about 80%
CYP2C19 act = increases human CYP2C19 enzyme activity; recombinant CYP2C19, luciferin-H EGE luminescence; stronger effect = higher value; 0 = fully inhibited enzyme, 1 = untreated enzyme; P33261; AID 1025; 96,000 tested, under 10 active; activation factor at 5 µM;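 active = activation factor of at least 2 at 5 µM in the primary screen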;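 also: 0 = wells with 2.5 mM tranylcypromine and 1 = vehicle-only wells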
CYP2C9 inhib = human CYP2C9 inhibition | P11712 | AID 777 | inhibition, % at 5 µM | CYP2C9 Supersomes, luciferin-H conversion, luminescence | 96,000 compounds, 20% hits;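 active = blocking of liver enzyme CYP2C9 beyond about 50% at 5 µM, limit read from the data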
CYP2C19 inhib = blocks human cytochrome P450 2C19. CYP2C19 Supersomes, luciferin-H EGE luminescence, 30 min. inhibition, % at 5 µM. 96,000 compounds, 21% hits. AID 778;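 active = CYP2C19 inhibition above a set limit at 5 µM in the primary screen, cut at about 50% in these data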;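 also: plate controls were negative control wells for no effect and 2.5 mM tranylcypromine positive control for full effect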
Numbers without * were called inactive; nt = not tested or not shown. Only some compounds are listed: those with a hit (about 27% of all), similar ones and a draw of the others.

SMILES	sEH activator	CYP2C9 activ	sEH inhibitor	CYP2C19 act	CYP2C9 inhib	CYP2C19 inhib
Cc1c(C(=O)NCC2COc3ccccc3O2)oc2ccc(S(=O)(=O)N(C)C3CCCCC3)cc12 (configuration not stated)	5.5	0	-8.6	0.5	95.1*	49.0
CC(=O)C1=C(C)NC(C)=C(C(C)=O)C1c1cccs1	-4.4	0.4	2.6	0.1	61.6*	93.7*
Cc1cc(NC(=O)CCC2CCCC2)no1	6.7	1	-2.2	0.4	4.6	59.4*
CN(C=O)CP(=O)(O)CCN1CCCC1=O	-7.0	nt	7.1	nt	nt	nt
CCOc1cc(CNC(=O)CN2C(=O)c3ccccc3S2(=O)=O)ccc1OC	nt	0.8	nt	0.9	18.7	5.7
O=C(Nc1ccc(N2CCN(C(=O)c3ccco3)CC2)c(Cl)c1)c1cccs1	-31.3	0.5	34.6	0.7	47.9	32.1
O=C(c1ccccc1)N1CCN(C2CC3CCC2C3)CC1 (configuration not stated)	nt	0.8	nt	0.2	20.7	82.3*
Cc1cc(C)n(-c2nnc(C)c(=O)[nH]2)n1	6.8	1.2	-6.2	1.1	-20.1	-13.6
Cc1ccc(Nc2nc(-c3c(C)n(C)n(-c4ccccc4)c3=O)c(C)s2)cc1	-5.0	1	5.7	1	3.5	-1.2
OCCNCCCOc1ccc(Cl)cc1Br	31.7	1	-30.9	0.9	-1.9	5.4
Cc1cccc(N2CCN(C(=O)c3ccncc3)CC2)c1C	13.1	0.1	-13.9	0	86.0*	99.9*
O=C(NCCCN1CCOCC1)c1ccc(-n2nc(C(F)(F)F)cc2-c2cccs2)cc1	4.7	0.3	-1.9	0.6	65.1*	42.0
CCn1c(C)c2c(C)nnc(C)c2c1C	-3.1	1	1.3	1	4.0	1.6
Cc1ccc(CNS(=O)(=O)c2ccc3oc(C(=O)O)c(C)c3c2)cc1	0.2	0.3	-1.5	1.1	66.6*	-10.7
Cc1nn(-c2ccccn2)c2c1C(c1ccccn1)C1=C(CCCC1=O)N2 (configuration not stated)	-4.9	0.9	6.2	1.1	5.4	-8.5
Oc1ccccc1-c1cc(-c2ccccc2Cl)[nH]n1	1.4	0.6	2.8	0.8	44.6	15.6
CCC(C)C(NC(=O)C(N)CC(C)C)C(=O)NC(CCC(=O)OCc1ccccc1)C(N)=O (configuration not stated)	13.6	0.8	-10.2	0.8	22.8	24.4
c1ccc(CN2CCN(c3nc(-c4ccccc4)nc(-n4ccnc4)n3)CC2)cc1	1.3	0.4	-0.9	0.7	57.2*	34.3
COCCn1c(SC)nnc1-c1c[nH]c2ccccc12	nt	0.9	nt	0.5	8.4	52.4*
Cc1oc(C(=O)O)cc1CSc1nnc(-c2ccccc2)n1C	-2.6	0.7	6.2	1.2	29.4	-16.5
N/C(=N\c1nc2c(c(=O)[nH]1)CCCC2)Nc1ccc(Oc2ccccc2)cc1	-0.8	nt	6.2	nt	nt	nt
CC1Cc2ccccc2N1C(=O)CSc1nnc2c(n1)[nH]c1ccc(F)cc12 (configuration not stated)	5.3	nt	-7.2	nt	nt	nt
Cc1ccc(OCC(=O)Nc2oc(-c3ccccc3)c(-c3ccccc3)c2C#N)cc1	2.1	nt	-3.4	nt	nt	nt
COc1ccc(CSc2nc(CSC)cc(N3CCOCC3)n2)cc1	3.5	0.7	-3.0	0.5	30.8	46.7
CSCCC1C(C#N)=C(N)Oc2n[nH]c(-c3cccs3)c21 (configuration not stated)	5.1	0.4	-6.5	0.6	55.2*	36.6
SMILES	sEH activator	CYP2C9 activ	sEH inhibitor	CYP2C19 act	CYP2C9 inhib	CYP2C19 inhib
COc1ccc(OC)c(C2=NOC(C(=O)Nc3cc(C)nn3-c3ccccc3)C2)c1 (configuration not stated)	nt	0.8	nt	0.6	17.0	42.8
COc1ccc(CN(CCCN2CCOCC2)C(=O)Nc2cccc(Cl)c2)cc1OC	nt	0	nt	0.2	97.1*	80.0*
O=[N+]([O-])c1ccc2nc(-c3ccccc3)n(OCc3ccc(Cl)cc3)c2c1	-1.7	0.8	0.9	0.9	17.8	13.4
N#CC1=C(SCc2ccccc2)NC(=O)CC1c1ccc(O)cc1 (configuration not stated)	-7.5	0.5	8.7	0.4	52.9*	64.8*
Cc1ccc(-n2c(Cc3cccn3C)nnc2SCC(=O)NCc2ccc3c(c2)OCO3)cc1	-8.7	0.2	8.6	0.4	83.9*	56.7*
O=C(O)C1C2C=CC(C3CC23)C1C(=O)N1CCc2ccccc21 (configuration not stated)	-0.8	1.1	2.0	1.2	-7.6	-17.1
COc1ccc(NC(=O)C2CC2)cc1NS(=O)(=O)c1ccc(F)cc1	-0.1	1	0.9	0.4	2.9	58.4*
O=C1c2ccccc2C(=O)N1CCOc1ccccc1	3.7	nt	-2.4	nt	nt	nt
Cc1nnc(SCC(=O)NCc2ccc(Cl)cc2)[nH]c1=O	nt	0.8	nt	1.1	17.1	-8.1
O=C(COC(=O)CCCN1C(=O)c2ccccc2C1=O)Nc1ncc(Cl)cc1Cl	-3.0	0.4	3.2	0.5	57.1*	54.0*
COc1ccc(N2CCN(CCCNS(=O)(=O)c3c(C)noc3/C=C/N(C)C)CC2)cc1	-4.6	0.4	4.6	1	61.9*	0.8
CCOc1ccc2nc(NC(=O)CSc3nc4c(c(=O)n(C)c(=O)n4C)n3C(C)C)sc2c1	nt	0.9	nt	1	6.7	4.2
CC(CC(=O)NCc1ccccc1)C1CCCO1 (configuration not stated)	-4.0	0.4	2.2	0.5	60.5*	48.9
CS(=O)(=O)N(CC(=O)NCc1ccc2c(c1)OCO2)c1ccc(Cl)cc1	-5.5	0.9	5.9	0.6	12.3	41.0
COCCN(CC(=O)NCc1ccc(F)cc1)C(=O)CCC(=O)Nc1ccccn1	1.1	1	-0.7	1	-1.7	-0.5
COc1cc(NC(=O)C2CCC(CNc3c(N4CCCCC4)c(=O)c3=O)CC2)cc(OC)c1 (configuration not stated)	nt	0.4	nt	0.4	62.0*	57.6*
CCC(Sc1nc(=O)cc(N)n1CCc1ccccc1)C(=O)Nc1ccccc1C#N (configuration not stated)	-15.4	0.8	13.8	0.8	23.8	20.3
N#Cc1c(NC(=O)COC(=O)C2CC3C=CC2C3)oc(-c2ccccc2)c1-c1ccccc1 (configuration not stated)	-3.0	0.3	1.2	0.9	70.9*	12.9
CCOC(=O)C1(Nc2nccs2)Sc2ccccc2NC1=O (configuration not stated)	6.6	0.6	-4.8	0.4	35.7	64.2*
O=C1NC(c2cccs2)Nc2sc3c(c21)CCCC3 (configuration not stated)	-9.8	0.4	11.1	1.1	60.2*	-13.9
C=CCSc1nc(C)c(CC(=O)OCC(C)C)c(=O)[nH]1	nt	0.7	nt	0.5	30.5	47.4
COc1ccc(NS(=O)(=O)c2ccc(NS(=O)(=O)c3ccc(C)cc3)cc2)nn1	nt	0.3	nt	1	66.1*	-3.0
